{
  "source": "PubChem BioAssay (EPA / NIEHS)",
  "note": "Active and inactive are the calls of the source. How the source made its calls: active means hit-call score of the fitted dose curve at least 0.9, where 1 is the maximum; inactive means score below 0.9.",
  "data": [
    {"read-out": "Transforming growth factor beta 1 (TGFb1), TGFB1 (gene 7040)", "experiment": "BSK_KF3CT_TGFb1: BioMAP Diversity Plus: KF3CT Assay for Transforming growth factor beta 1 (TGFb1) Biomarker Activity (AID 2283072)", "details": "primary human keratinocytes with fibroblasts; actives raise or lower the signal", "method": "BSK_KF3CT is a cell-based, multiplexed-readout assay that uses keratinocytes and foreskin fibroblasts, a human skin primary cell co-culture, with measurements taken at 24 hours after chemical dosing in a 96-well plate.BSK_KF3CT_TGFb1 is an assay component measured in the BSK_KF3CT assay. It measures TGF-b1 antibody related to regulation of gene expression using ELISA technology.Data from the assay component BSK_KF3CT_TGFb1 was analyzed into 1 assay endpoint. This assay endpoint, BSK_KF3CT_TGFb1, was analyzed with bidirectional fitting relative to DMSO as the negative control and baseline of activity. Using a type of binding reporter, gain or loss-of-signal activity can be used to understand changes in the signaling as they relate to the gene TGFB1. Furthermore, this assay endpoint can be referred to as a primary readout, because this assay has produced multiple assay endpoints where this one serves a signaling function. To generalize the intended target to other relatable targets, this assay endpoint is annotated to the growth factor intended target family, where the subfamily is transforming growth factor beta.\nThe levels of cell surface (or secreted, indicated by the prefix \"s\") biomarker endpoints were measured by ELISA. Overt cytotoxicity to cells in confluent adherent cultures (all systems other than the BT system) was assessed by measuring total protein levels using sulforhodamine B (SRB) staining in parallel cultures at the time of biomarker measurements, indicated as SRB endpoints. For proliferation assays for adherent cell types, individual cell types are cultured at sub-confluence and relative cell numbers quantified by SRB staining at time points optimized for each system (48 h: 3C and CASM3C systems; 72 h: BT and HDF3CGF systems; 96 h: SAg system). SRB was performed by staining cells with 0.1% SRB after fixation with 10% TCA and reading wells at 560 nm.Viability and proliferation of PBMC (T cells) was quantified by Alamar Blue reduction for the SAg and BT systems. For PBMC viability (referred to as PBMC Cytotoxicity within the assay endpoint names), cells were plated (75,000/well in a 96-well plate) and then chemical samples added for 1 h before addition of activators, SEB and TSST-1 (20 ng/mL final concentration each). Cells were incubated for 90 h. Then, Alamar Blue (20 uL/well) (Invitrogen, Cat DAL1100) was added for 6 h, and the plates were read with a fluorescence microplate reader at 546/580 nm (excitation/emission). For PBMC proliferation, cells were plated and activated as above but incubated for only 16 h prior to addition of Alamar Blue. Plates were read after 6 h.", "values": [
      {"compound": "N#C[C@@H]1CC(F)(F)CN1C(=O)CNC1CC2CCC(C1)N2c1ncccn1", "note": "(stereo not given in full)", "outcome": "inactive"},
      {"compound": "CCCCCCCC(=O)O", "outcome": "inactive"},
      {"compound": "O=[N+]([O-])c1ccc(O)cc1", "outcome": "inactive"},
      {"compound": "CC[C@H](C)[C@@H](C(=O)O)n1sc2ccccc2c1=O", "outcome": "inactive"},
      {"compound": "CC(C)(C)c1ccc(O)c(C(C)(C)C)c1", "AC50": "8.63 µM (active)"},
      {"compound": "CCc1nn(C2CCCCC2)c2cc(C3(C#N)CCC(C(=O)O)CC3)ccc12", "note": "(stereo not given)", "outcome": "inactive"},
      {"compound": "CCC(=C(c1ccc(O)cc1)c1ccc(OCCN(C)C)cc1)c1ccccc1", "AC50": "9.8 µM (active)"},
      {"compound": "CCCCOCCO", "outcome": "inactive"},
      {"compound": "CCOC(=O)CC(O)(CC(=O)OCC)C(=O)OCC", "outcome": "inactive"},
      {"compound": "CC(O)CO", "note": "(stereo not given)", "outcome": "inactive"},
      {"compound": "CN1CCC[C@H]1c1cccnc1", "outcome": "inactive"},
      {"compound": "OCCC(F)(F)C(F)(F)C(F)(F)C(F)(F)C(F)(F)C(F)(F)F", "outcome": "inactive"},
      {"compound": "C[C@@H]1C[C@H]2[C@@H]3CCC4=CC(=O)C=C[C@]4(C)[C@@]3(F)[C@@H](O)C[C@]2(C)[C@@]1(O)C(=O)COP(=O)(O)O", "outcome": "inactive"},
      {"compound": "CCCCCCCCCCCCCC[N+](C)(C)C", "AC50": "0.925 µM (active)"},
      {"compound": "CC(=O)CC(C)(C)O", "outcome": "inactive"},
      {"compound": "CC#C[C@]1(O)CC[C@H]2[C@@H]3CCC4=CC(=O)CCC4=C3[C@@H](c3ccc(N(C)C)cc3)C[C@@]21C", "outcome": "inactive"},
      {"compound": "CCCCC(CC)COC(=O)CCCCC(=O)OCc1ccccc1", "note": "(stereo not given)", "outcome": "inactive"},
      {"compound": "CC(C)(C)CC(C)(C)c1ccc(O)c(-n2nc3ccccc3n2)c1", "outcome": "inactive"},
      {"compound": "COC(=O)CCCCC(=O)OC", "outcome": "inactive"},
      {"compound": "CCN(CC)CCNc1ccc(CNC=O)c2sc3ccc(OC)cc3c(=O)c12", "AC50": "26.7 µM (active)"},
      {"compound": "CC(C)CCCCCCOC(=O)CCCCC(=O)OCCCCCCC(C)C", "outcome": "inactive"},
      {"compound": "O=C(O)c1ccccc1C(c1ccc(O)cc1)c1ccc(O)cc1", "outcome": "inactive"},
      {"compound": "CCCCCCCCCCCCCCCS(=O)(=O)Oc1ccccc1", "outcome": "inactive"},
      {"compound": "NC(=O)N(O)[C@@H]1C=C[C@H](Oc2cccc(Oc3ccc(F)cc3)c2)C1", "outcome": "inactive"},
      {"compound": "Oc1cc2ccccc2c2ccccc12", "AC50": "6.02 µM (active)"},
      {"compound": "CN(C)C=O", "outcome": "inactive"},
      {"compound": "CCCCCCC(=O)O", "outcome": "inactive"},
      {"compound": "Nc1cccc2c(N)cccc12", "outcome": "inactive"},
      {"compound": "Cc1cc(C)c(O)c(C)c1", "outcome": "inactive"},
      {"compound": "CCCCCCCCOC(=O)CCCCCCCCC(=O)OCCCCCCCC", "outcome": "inactive"},
      {"compound": "c1ccc2c(c1)ccc1ccccc12", "outcome": "inactive"},
      {"compound": "C#C[C@]1(O)CC[C@H]2[C@@H]3CCC4=CC(=O)CC[C@@H]4[C@H]3CC[C@@]21C", "outcome": "inactive"},
      {"compound": "CC[C@H](c1ccc(O)cc1)[C@@H](CC)c1ccc(O)cc1", "AC50": "29.8 µM (active)"},
      {"compound": "NC(=O)N1C(=O)C(C(=O)c2cc(Cl)cs2)c2cc(F)c(Cl)cc21", "note": "(stereo not given)", "AC50": "7.48 µM (active)"},
      {"compound": "ClC1=C(Cl)C(Cl)(Cl)C(Cl)=C1Cl", "AC50": "9.02 µM (active)"},
      {"compound": "c1ccc2cc3c(ccc4ccccc43)cc2c1", "outcome": "inactive"},
      {"compound": "COCC(C)O", "note": "(stereo not given)", "outcome": "inactive"},
      {"compound": "O=C(OCCOCCOC(=O)c1ccccc1)c1ccccc1", "outcome": "inactive"},
      {"compound": "CN1CCN(c2ccccc2/C=C2\\SCCN(c3ccc(Cl)c(Cl)c3)C2=O)CC1", "AC50": "29.1 µM (active)"},
      {"compound": "CCCCC(CC)COC(=O)CCCCC(=O)OCC(CC)CCCC", "note": "(stereo not given)", "outcome": "inactive"}
    ]}
  ]
}
